# Assay results taken from PubChem BioAssay (NCATS).
# Inconclusive results are not listed. Where a call stands in place of a potency, no number is given. Calls of active or inactive are those of the source. The call rests on the fitted dose curve; in most records, active means well fitted cell-killing curve with a large enough effect; inconclusive means small, poorly fitted or top-dose-only effect, or effect the other way; inactive means flat fitted curve, though single readings scatter.
# Tested on: Tov-21-G
# Experiment: Primary qHTS to identify gynecologic anti-cancer compounds using libraries of approved drugs and bioactive compounds (AID 1345084); further: nearly all actives have a fitted effect of over 55% in size
# Details: Gynecologic cancer cell panel viability, ATPlite luminescence, 48 h; series mostly up to 57.5 µM
# Procedure, shortened: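 Cell viability after 48 h drug treatment, ATPlite luminescence readout; five doses.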
row,SMILES,Potency
1,O=C(OC[C@H]1O[C@@H](Oc2ccccc2CO)[C@H](O)[C@@H](O)[C@@H]1O)c1ccccc1,inactive
2,CC1=CCC(O)C2(C)CCC3C(C)C(=O)OC3C12 (centres undefined),inactive
3,COc1cc(CC2COC(c3ccc(OC4OC(CO)C(O)C(O)C4O)c(OC)c3)C2CO)ccc1O (centres undefined),inactive
4,CC(C)Oc1ccc(-c2nc(-c3cccc4c3CCC4NCCC(=O)O)no2)cc1C#N (centres undefined),inactive
5,O=C(O)CCc1cccc(O)c1O[C@@H]1O[C@H](CO)[C@@H](O)[C@H](O)[C@H]1O,inactive
6,CC1(C)COC(=O)[C@@H]1O[C@@H]1O[C@H](CO)[C@@H](O)[C@H](O)[C@H]1O,inactive
7,O=C(OCc1ccccc1O[C@@H]1O[C@H](CO)[C@@H](O)[C@H](O)[C@H]1O)C1(O)C=CCCC1O (some centres undefined),inactive
8,CC(=O)O[C@H]1C[C@@H](O)C(C)(C)C2C[C@@H](OC(C)=O)[C@]3(C)C(CC[C@@]4(C)[C@H](c5ccoc5)OC(=O)[C@H]5O[C@]543)[C@]21C (some centres undefined),inactive
9,CCNC(=O)OC1CCN(c2nncc3cc(OC)c(OC)cc23)CC1,inactive
10,C[C@]12CC[C@@H]3c4ccc(O)cc4CC[C@H]3[C@@H]1C[C@@H](O[C@@H]1O[C@H](C(=O)O)[C@@H](O)[C@H](O)[C@H]1O)[C@@H]2O,inactive
11,CC(=O)c1ccc(O[C@@H]2O[C@H](CO[C@@H]3OC[C@@H](O)[C@H](O)[C@H]3O)[C@@H](O)[C@H](O)[C@H]2O)cc1,inactive
12,CC[C@@H]1C(=O)O[C@]23C=C[C@@H]4C(C(=O)OC)=CO[C@H](O[C@@H]12)[C@@H]43,inactive
13,CC(O)C1CCC2C3CCC4CC(OC5OC(C(=O)O)C(O)C(O)C5O)CCC4(C)C3CCC12C (centres undefined),inactive
14,CC(O)CCc1ccc(O[C@@H]2O[C@H](CO)[C@@H](O)[C@H](O)[C@H]2O)cc1 (some centres undefined),inactive
15,Cc1sc(C)c(C(=O)NC2(c3ccc(C(=O)O)cc3)CC2)c1Cc1ccc(C(F)(F)F)cc1,inactive
16,C=CC(C)(O)CC/C=C(\C)C1CC=C(C)C(=O)O1 (centres undefined),inactive
17,COc1cc(O[C@@H]2O[C@H](CO[C@H]3OC[C@](O)(CO)[C@H]3O)[C@@H](O)[C@H](O)[C@H]2O)cc(OC)c1O,inactive
18,CC1(C)OC(=O)C=C[C@@]2(C)C1CC(=O)[C@]1(C)C2CC[C@@]2(C)[C@H](c3ccoc3)OC(=O)[C@H]3O[C@]321 (some centres undefined),inactive
19,C/C=C1/C[N+](C)([O-])C2Cc3c([nH]c4ccccc34)C(=O)CC1C2C(=O)OC (centres undefined),inactive
20,Cc1occc(=O)c1O[C@@H]1O[C@H](COC(=O)CC(C)(O)CC(=O)O)[C@@H](O)[C@H](O)[C@H]1O (some centres undefined),inactive

row,SMILES,Potency
1,COC(=O)[C@]1(C)CCC[C@@]2(C)[C@@H]3CC[C@@H]4C[C@@]3(CC[C@@H]21)C[C@H]4C(=O)O,inactive
2,CN1CCN(c2nc(-c3ccc(C(=O)NC4(C(=O)NCC#N)CCCCC4)cc3)cs2)CC1,inactive
3,Cc1nc2cc(-c3cc(F)cc(C#N)c3)ccc2s1,inactive
4,Cc1ccc2nc(NC(=O)CSc3nc4c(c(=O)n3-c3ccc(F)cc3)SCC4)sc2c1,inactive
5,CCCNCCOc1ccc(NC(=O)c2c[nH]c3c2C(=O)CCC3)cc1F,inactive
6,CNc1nc(Nc2cn(C(C)(C)C#N)nc2C)ncc1C(F)(F)F,inactive
7,COc1cnc(-n2cnc(C)n2)c2[nH]cc(C(=O)C(=O)N3CCN(C(=O)c4ccccc4)CC3)c12,inactive
8,CC1(C)Oc2ncnc(N)c2N=C1c1ccc(C2CCC(CC(=O)O)CC2)cc1 (centres undefined),inactive
9,COc1cc(/C=C/C(=O)O[C@@H]2C[C@@](O)(C(=O)O)C[C@@H](O)[C@@H]2O)ccc1O,inactive
10,CC1=CC(=O)C(=C(C)C)CC2C(C)(O)CCC12O (centres undefined),inactive
11,CC(C)[C@@](O)(c1ccc2cc(OC(F)F)c(OC(F)F)cc2c1)c1cn[nH]n1,inactive
12,Nc1ncnc2c1c(COc1cccc(Cl)c1)nn2C1CCOCC1,inactive
13,CC(=O)O[C@@H]1[C@H](OC(C)=O)C[C@@]2(C)C(CC[C@@H](C)[C@]23Cc2c(O)cc4c(c2O3)CN([C@@H](CCC(=O)O)C(=O)O)C4=O)C1(C)C (some centres undefined),inactive
14,COCCCc1sc(-c2ccccc2)nc1C(=O)Nc1ccccc1-c1nc2cc(CN3CCCC3)cnc2s1,inactive
15,CC[C@@H](Nc1c(Nc2cccc(C(=O)N(C)C)c2O)c(=O)c1=O)c1ccc(C)o1,inactive
16,C=C1[C@H](OC(C)=O)[C@H]2[C@@H](OC(C)=O)C(C)C[C@]2(OC(C)=O)C(=O)[C@H](C)/C=C/C(C)(C)C(=O)[C@H](OC(=O)C(C)C)[C@H]1OC(C)=O (some centres undefined),inactive
17,CC1=C(CC/C(C)=C/C(=O)O)[C@@]2(C)CCCC(C)(C)C2CC1=O (some centres undefined),inactive
18,CCC(C)/C=C(C)/C=C/C1=CC2=C(Cl)C(=O)C(C)(OC(C)=O)C(=O)C2=CN1CCCCC(N)C(=O)O (centres undefined),inactive
19,CC(=O)O[C@H]1[C@H](O[C@H]2CC[C@]34C[C@]35CC[C@]3(C)[C@@H]([C@@]6(C)CC[C@@H](C(C)(C)O)O6)[C@@H](O)C[C@@]3(C)[C@@H]5C[C@H](O[C@@H]3O[C@H](CO)[C@@H](O)[C@H](O)[C@H]3O)[C@H]4C2(C)C)OC[C@@H](OC(C)=O)[C@@H]1O,inactive
